DAX1 inh-1 = NR0B1 (DAX1) inhibition; HEK293 Gal4-DAX1 luciferase reporter, luminescence; 0.99% of 340,000 active; inhibition, % at 6.75 µM;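 active = inhibition above the mean over all tested compounds plus 3 SD, cut at about 4.2% in these data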;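 note: inhibition shows as a rise in luminescence from relieved DAX1 repression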
DAX1 inh-2 = DAX1 (NR0B1) inhibition, primary screen; HEK293T StAR-luciferase reporter, SF-1/DAX-1 repression relief; inhibition, % at 6.8 µM; 1.1% of 370,000 active; AID 652010;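 active = inhibition above the mean over all tested compounds plus 3 SD, cut at about 3.6% in these data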;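 note: higher inhibition means more luminescence from relief of DAX-1 repression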
ssDAF-12 act = activates DAF-12 receptor from parasite S. stercoralis | HEK293 ssDAF-12/GRIP1 lit1-tk-luc reporter, luminescence; % of 3 µM dafachronic acid response | activation, % at 6.8 µM | 1% of 370,000 active | AID 652126;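 active = activation above the mean over all tested compounds plus 3 SD, cut at about 0.9% in these data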
hgDAF-12 ag = agonists of H. glycines DAF-12 nuclear receptor | activation, % at 6.8 µM | HEK293 GAL4-hgDAF12 UAS-luciferase reporter, agonist luminescence; normalized to butyrate control | 1.8% of 370,000 active;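 active = activation above a cutoff set at the mean of all screened compounds plus 3 SD, cut at about 10% in these data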
hcDAF-12 act = activators of H. contortus DAF-12 nuclear receptor. HEK293 hcDAF-12 lit1-tk-luc reporter, luminescence; 0% DMSO, 100% Δ7-dafachronic acid. activation, % at 6.8 µM. 1.4% of 370,000 active. AID 652067;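 active = activation above the mean of all tested compounds plus 3 SD, cut at about 5.5% in these data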
AHR activator = activates the human aryl hydrocarbon receptor. P35869. AHR-responsive luciferase reporter cells, luminescence. 2.5% of 320,000 active. activation, % at 5 µM; in the data active = activation above about 47%
Target sequence (P35869 whole entry, looked up): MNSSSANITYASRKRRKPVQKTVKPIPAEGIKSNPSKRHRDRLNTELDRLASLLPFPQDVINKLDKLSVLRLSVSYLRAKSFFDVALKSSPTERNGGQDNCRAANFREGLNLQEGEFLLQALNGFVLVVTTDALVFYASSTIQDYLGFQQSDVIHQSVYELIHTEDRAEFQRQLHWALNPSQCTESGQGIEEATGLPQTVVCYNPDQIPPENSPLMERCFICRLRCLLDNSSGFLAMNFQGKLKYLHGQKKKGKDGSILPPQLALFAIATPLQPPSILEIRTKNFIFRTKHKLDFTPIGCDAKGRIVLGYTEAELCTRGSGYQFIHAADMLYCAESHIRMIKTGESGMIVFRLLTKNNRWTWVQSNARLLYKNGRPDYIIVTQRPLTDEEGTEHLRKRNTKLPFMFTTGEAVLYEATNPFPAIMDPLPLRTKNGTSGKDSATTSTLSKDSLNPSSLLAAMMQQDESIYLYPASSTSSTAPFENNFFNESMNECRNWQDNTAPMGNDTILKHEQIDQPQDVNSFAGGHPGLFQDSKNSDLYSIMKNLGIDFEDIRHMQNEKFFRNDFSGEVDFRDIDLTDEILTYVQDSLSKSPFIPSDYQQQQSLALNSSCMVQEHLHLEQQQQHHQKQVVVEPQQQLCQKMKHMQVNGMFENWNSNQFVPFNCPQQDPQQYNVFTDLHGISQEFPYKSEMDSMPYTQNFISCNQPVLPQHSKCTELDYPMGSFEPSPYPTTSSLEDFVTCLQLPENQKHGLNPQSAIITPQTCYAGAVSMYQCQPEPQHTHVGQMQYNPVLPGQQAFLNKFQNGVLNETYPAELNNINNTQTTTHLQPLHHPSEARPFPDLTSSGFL
Of the large screens only hits and unclear results are named; the others gave an inactive call. A selection: hits, their analogues and other compounds. The true share with any hit is near 5.7%.

COc1cc(C=NN=c2sc3ccccc3n2C)ccc1OCCO	hgDAF-12 ag 12 (no result: DAX1 inh-1, AHR activator)
O=C1CCCc2c1sc1nc3n(c(=O)c21)CCCCC3	hgDAF-12 ag 10
COCCCNCCCCOc1ccc(OCc2ccccc2)cc1	none
Cn1c(=O)c2c(-c3ccccc3)n(-c3ccccc3N)cc2n(C)c1=O	hgDAF-12 ag 12.5 (no result: AHR activator)
CCN1CCN(c2ccc(S(=O)(=O)N3CCOCC3)cc2NC(=O)c2ccc(C)cc2C)CC1	DAX1 inh-2 3.9
Cc1cc(Cl)c2oc(C(=O)N(C)Cc3ccon3)c(C)c2c1	hgDAF-12 ag 12.7
COc1ccc(NC(=O)C(=O)NCCC2CCCCN2S(=O)(=O)c2cccs2)cc1 (centres undefined)	none
Clc1c(-c2ccccc2)nc2ccccn12	ssDAF-12 act 1.6
COc1ccccc1CNC(=O)COc1cc2c(c3oc(=O)cc(C)c13)CCC(C)(C)O2	DAX1 inh-1 4.4
CCSc1ccc(NC(=O)c2cccnc2)cc1	none
CC(CCN1CCC(C(O)(c2ccccc2)c2ccccc2)CC1)Oc1cccc(Br)c1 (centres undefined)	none (no result: DAX1 inh-1, AHR activator)
Cc1ccc(C)n1-c1nnc(N2CCC(C(=O)NCCCN3CCN(C)CC3)CC2)s1	none
N#CCCN1CCN(C(=S)c2ccc(-c3cccc(Cl)c3)o2)CC1	none
CCc1nnc(NC(=O)CSc2nc3c(cc2C#N)CCCC3)s1	none
CN(C)S(=O)(=O)c1cccc(NC(=O)c2cc(=O)[nH]c3ccccc23)c1	none
CCOc1cc2c(cc1O)C(=NOC)CC1C2CCC2(C)C(O)CCC12 (centres undefined)	DAX1 inh-2 4.3 (no result: AHR activator)
CN(C)CCCN(C(=O)c1ccc(S(=O)(=O)N(C)C)cc1)c1nc2cc3c(cc2s1)OCO3	ssDAF-12 act 1.5
Cc1cc(NC(=O)CSc2nc(C3CC3)nc3sc(C)c(C)c23)no1	none
C/C(=N\N=c1/sc2ccccc2n1C)c1ccc(N2CCOCC2)cc1	AHR activator 53
CSCC[C@H](NS(=O)(=O)c1ccc(C(C)=O)cc1)c1nnc2ccccn12	none
CC(C)n1cc(/C=C2/NC(=O)NC2=O)c2ccccc21	AHR activator 74
COc1ccc(S(=O)(=O)NC2CCCCCC2)cc1C(N)=O	none
Cc1cccn2c(=O)c3cc(C(=O)N4CCCCC4)sc3nc12	ssDAF-12 act 1.5
CC(C)c1ccc(NC(=O)NN2CCOCC2)cc1	DAX1 inh-1 5.0, DAX1 inh-2 4.3, ssDAF-12 act 1.5, hgDAF-12 ag 13
C=CCn1c(O)c(N=NC(=O)CNC(=O)c2cccs2)c2ccccc21	AHR activator 61
O=C(OCc1ccccc1)c1c(-c2ccccc2)oc2c1C(OCCO)CCC2 (centres undefined)	ssDAF-12 act 1.5 (no result: DAX1 inh-1, AHR activator)
O=C1C2CC=CCC2C(=O)N1c1ccc(NCCc2cccc(F)c2)c([N+](=O)[O-])c1 (centres undefined)	none
NC(=O)c1cc2ccncc2c2ccccc12	hgDAF-12 ag 11.3
CC(=O)Oc1ccc(C(=O)[C@H]2[C@H]3C(=O)N(c4ccc(C)cc4C)C(=O)[C@H]3[C@@H]3C=CC=NN32)cc1	DAX1 inh-1 4.2
CCN(CC)CCn1c(=O)n(-c2ccc(Cl)cc2)c(=O)c2c3c(sc21)CN(C)CC3	AHR activator 90
COC(=O)[C@]12C[C@H](CC(=O)NCCCCc3ccccc3)C(=O)N(CCC3=CCCCC3)C1=C[C@H](C1CCCC1)O[C@@H]2C	none (no result: DAX1 inh-1, AHR activator)
O=C(NNC(=O)c1cc(-c2ccccc2)nc2ccccc12)Nc1cccc(Cl)c1	none
CC1(C(=O)O)CCN1C(=O)COc1ccc(Cl)cc1 (centres undefined)	none (no result: DAX1 inh-1, AHR activator)
COc1cc2c(cc1NC(=O)Nc1ccc(F)cc1)oc1ccccc12	AHR activator 66.0
C(=N\c1nc2ccccc2n1CCN1CCCCC1)/c1cccs1	none
CC(C)=CC(=O)Nc1nc2ccc([N+](=O)[O-])cc2s1	hgDAF-12 ag 13.2 (no result: AHR activator)
CC(C)Cn1c(-c2cccs2)nc2nc3ccccc3nc21	AHR activator 52
CC1(CCC(=O)N2CCCC(N3CCN(c4cccc(C(F)(F)F)c4)CC3)C2)CC1 (centres undefined)	none
Cc1ccccc1OCC(=O)Nc1ccccc1CO	none
c1ccc(-c2nnc(-c3ccccn3)nn2)nc1	hgDAF-12 ag 13
Cc1ccn2cc(CCNC(=O)COc3ccccc3)nc2c1	none
COc1ccc(/C=N/Nc2ncnc3c2[nH]c2ccccc23)c(OC)c1OC	AHR activator 72.2
COC(=O)c1[nH]c2ccc(F)cc2c1NS(=O)(=O)c1ccc(OC)cc1OC	ssDAF-12 act 1.1
COc1ccc2c3n([n+]([O-])c2c1)CCN=C3c1cc(Cl)c(N)c(Cl)c1	AHR activator 69
COc1ccc2c(C)cc(=O)oc2c1	none (no result: AHR activator)
COc1cc(C2Nc3ccccc3C(=O)N2c2ccc3c(c2)OCCO3)ccc1OCC(C)C (centres undefined)	hgDAF-12 ag 12
O=C(C[n+]1cc(Br)cc(Br)c1)c1ccc(Cl)cc1	none
CC[C@H](C)C(=O)O[C@H]1CCC=C2C=C[C@H](C)[C@H](CC[C@@H]3C[C@@H](O)CC(=O)O3)[C@H]21	DAX1 inh-2 3.9
O=C(COC(=O)c1ccccc1S(=O)(=O)N1CCCCC1)NCC(F)(F)F	none
N#Cc1nc(COc2ccccc2)oc1NCCCn1ccnc1	AHR activator 79
CC(C)n1c(O)c(N=NC(=O)C2COc3ccccc3O2)c2ccccc21 (centres undefined)	ssDAF-12 act 1.1, AHR activator 57.9
O=C(O)/C=C/C(=O)NNc1ncnc2ccccc12	none
Nc1c(Cl)cc(N=Nc2ccccc2)cc1Cl	ssDAF-12 act 1.0 (no result: AHR activator)
COc1ccc2c(C)c(CCC(=O)NCCCN3CCCC3=O)c(=O)oc2c1C	none
Cn1ccc(NC(=O)c2ccc(Cl)cc2)n1	none
Cc1cc(-c2nc3ncccc3o2)ccc1NC(=O)CC(C)C	DAX1 inh-2 3.9
COc1cc(N)c2ncsc2c1	none (no result: AHR activator)
COc1ccccc1-c1nc(SCC(=O)Nc2cc(C)on2)c2c(=O)n(C)c(=O)n(C)c2n1	none
Cc1c(Cl)c([N+](=O)[O-])nn1CC(=O)N1CCN(Cc2ccccc2)CC1	DAX1 inh-1 4.4
COc1ccc(-c2cc(C(=O)N3CCN(C(c4ccccc4)c4ccccc4)CC3)no2)cc1OC	none
COc1ccc(-c2c(-c3ccsc3)oc3ccc(N4CCOCC4)cc23)cc1	AHR activator 47.1
COc1ccccc1OCc1nc(C#N)c(NCCCn2ccnc2)o1	none
Cc1ccc(NNC(=S)Nc2ccc(C(C)C)cc2)c(C)c1	AHR activator 66
Cc1ccc(CNC(=O)c2cc3c(=O)n(C)c4ccccc4c3n2C)cc1	DAX1 inh-1 5.6
O=C(Nc1cccc(C(F)(F)F)c1)c1cccnc1	AHR activator 56.3 (no result: DAX1 inh-2, ssDAF-12 act, hgDAF-12 ag, hcDAF-12 act)
